Experimental data reported in PubChem BioAssay AID1458 (National Center for Advancing Translational Sciences (NCATS), 2008).
“And” between values parts separate entries of the source, which are not always exact repeats. Equal values may be shown once. Out of some 210,000 compounds screened, about 5,900 (2.8%) were called active. Another 5% or so got no clear call; they are omitted. The sample holds actives, similar compounds and a random draw of the others, so the mix is not that of the screen. Calls follow the shape of the dose curve; as a rule, active = well fitted activation curve with a large enough effect; inconclusive = small, poorly fitted or top-dose-only effect; inactive = no such curve, though single readings can be large or run the other way.

Assay: qHTS Assay for Enhancers of SMN2 Splice Variant Expression; also: nearly all actives have a fitted effect of over 55% in size; as to activity change, positive = activation: % of control where 0% means no effect
Conditions: HEK293 SMN2-luciferase splicing reporter, luminescence, 30-36 h; series mostly up to 46.1 µM; activity change, positive = activation: at the top concentration
Outline: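 qHTS luciferase splicing reporter: luminescence rises when SMN2 exon 7 is included in transfected HEK293 cells. Compound exposure lasted 30-36 h at 37C, with 4.5 mM final sodium butyrate as control, followed by a ONE-Glo read.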
Potency is read from the fitted curve at half-maximal effect.

Compound	activity change, positive = activation	Potency
CC(=O)Cc1nsc(NC(=O)c2csc3c2CCCC3)n1	4.95% (inactive)	
CCNS(=O)(=O)c1cc(-c2nnc(Nc3cccc(C(F)(F)F)c3)c3ccccc23)ccc1C	-4.9% (inactive)	
CCCCCc1ccc(-c2ccc(C(=O)O)cc2)nc1		3.98 µM (active)
COc1ccc(Oc2coc3cc(OC(=O)c4cncc(Br)c4)ccc3c2=O)cc1	-2.3% (inactive)	
Cc1nc(-c2ccc(NC(=O)c3cccs3)cc2)cs1		3.16 µM (active)
COC(=O)c1ccc(CN2CCC(CO)(Cc3ccc(OC)cc3)CC2)cc1	-21.1% (inactive)	
Cc1ccc(N/C=C/C(=O)c2ccccc2)cc1C		2.51 µM (active)
Cc1ccc(-c2csc(NNC(=O)c3ccccc3)n2)cc1	6% (inactive)	
Cc1ccccc1C(=O)N(Cc1ccc(N(C)C)cc1)CC1CCCO1 (stereo unspecified)	5.65% (inactive)	
CC(=O)Nc1cccc(C(=O)Nc2nc(C)cs2)c1	2.64% (inactive)	
COc1ccccc1-c1cc(C(F)(F)F)nc(S(=O)(=O)CCCC(=O)Nc2ccc(F)cc2F)n1	2.69% (inactive)	
Cc1ccc(-n2c(SCC(=O)Nc3cccc(F)c3)nc3c(oc4ccccc43)c2=O)cc1C	-7.05% (inactive)	
Cc1ccc(Cn2c(C)c3cnn(CC(=O)NCc4ccccc4)c(=O)c3c2C)cc1	-1.41% (inactive)	
Cc1cc(C)cc(OCC(=O)Nc2nc(-c3ccc(F)cc3)ns2)c1	0.535% (inactive)	
O=C(NCc1cccnc1)c1cccc(-c2cc3ccccc3oc2=O)c1	-47.8% (inactive)	
O=C(CSCc1ccc(Cl)cc1)N1CCN(Cc2ccc3c(c2)OCO3)CC1	-32.9% (inactive)	
COc1ccc(-c2cc(NCc3ccc(F)cc3)n3cnnc3n2)cc1	-6.89% (inactive)	
O=C(/C=C\NCC(=O)c1ccccc1)c1ccccc1	-5.93% (inactive)	
Cn1c(=O)c2sccc2n2c(CCC(=O)NCc3ccccc3Cl)nnc12	1.76% (inactive)	
Cn1c(=O)c2c(nc(SCC(=O)Nc3ccc(F)cc3)n2Cc2ccc(Cl)cc2)n(C)c1=O	-9.05% (inactive)	
O=C(OCc1nnc(-c2ccccc2)o1)c1ccc2c(c1)C(=O)N(CCc1ccccc1)C2=O	27.8% (inactive)	
COc1ccccc1-c1nnc(NC(=O)c2cccc(N3C(=O)CCC3=O)c2)o1	2.48% (inactive)	
CCN(CC)c1ccc(C2C(C(N)=O)=C(C)Nc3nc(SCc4ccccc4)nn32)cc1 (stereo unspecified)	7.44% (inactive)	
COc1ccc2nc(Nc3nc4ccc(NC(C)=O)cc4s3)sc2c1	-6.86% (inactive)	
COc1cccc2cc(-c3nc(Cl)c4c5c(sc4n3)CC(C)CC5)c(=O)oc12 (stereo unspecified)	7.63% (inactive)	
CCOc1ccc2c(c1)C(c1ccc(C)cc1)=NNC(c1ccc(C)cc1)=N2		12.6 µM (active)

Compound	activity change, positive = activation	Potency
Cc1c(C=O)n(C)n(-c2ccccc2)c1=O	22.8% (inactive)	
CCOC(=O)c1c(NC(=O)CSc2cn(CCNC(=O)c3cccc(C(F)(F)F)c3)c3ccccc23)sc2c1CCC2	12.3% (inactive)	
CCC(=O)NC(=Nc1nc2ccccc2s1)NC(=O)CC		10 µM (active)
Cc1ccc2nc(-c3ccc(O)cc3)c(Nc3ccc4c(c3)OCO4)n2c1	-7.48% (inactive)	
COc1ccc2c(c1)Cc1sc(NC(=O)c3ccccc3Br)nc1-2	-19.7% (inactive)	
COc1ccc(-c2nc3c(c(SCC(=O)Nc4ccc(C(=O)O)cc4)n2)Cc2ccccc2O3)cc1	26.4% (inactive)	
COc1ccc2nc(SCc3ccccc3)nc(C)c2c1		11.2 µM (active)
O=C(NCCc1ccccc1)c1ccc(NC2=NC3CS(=O)(=O)CC3S2)cc1 (stereo unspecified)	-12.9% (inactive)	
COC(=O)c1nc2ccccc2s1	-17.7% (inactive)	
COC(=O)N1C(/C=C/C=C/c2ccc(OC)cc2)=Cc2ccccc2C1CC(C)=O (stereo unspecified)	-7.94% [at 9.22 µM] (inactive)	
OCCNc1nc2ccccc2[nH]1	-20.5% (inactive)	
COc1ccccc1N1CCN(c2ncnc3onc(-c4cccc(Cl)c4)c23)CC1	-0.084% (inactive)	
CC(=O)N1CCc2cc(S(=O)(=O)NC(Cc3ccccc3)C(=O)NCc3ccc(C)cc3)ccc21 (stereo unspecified)	-2.94% (inactive)	
CC(C)(C)NC(=O)NC(=O)COC(=O)Cc1ccc(Cl)cc1Cl	9.02% (inactive)	
CC1=Nc2cc(C(=O)N3CCC(C)CC3)ccc2Sc2ccc(Cl)cc21	-32.5% (inactive)	
Cc1ccc(-n2ncc3c(Nc4cccc(C(=O)O)c4)ncnc32)cc1		14.1 µM (active) and 11.2 µM (active)
Cc1cnc(NC(=O)CSc2c(Cl)cccc2Cl)s1	-24.3% (inactive)	
COc1ccccc1/C=C/c1nc(C#N)c(NC(C)c2ccccc2)o1 (stereo unspecified)	-1.39% (inactive)	
Cn1c(=O)c2c(nc(SCC(=O)Nc3ccc(F)cc3)n2Cc2ccccc2)n(C)c1=O	-3.7% (inactive)	
Cc1ccc(C(=O)CSc2nc(-c3ccccc3)nc3c2CCCC3)c(C)c1	2.13% (inactive)	
COc1ccccc1NC(=O)c1oc2ccccc2c1NC(=O)C(C)C	-16.2% (inactive)	
Cc1cc(O)cc(O)c1C(=O)Cc1cnn(-c2ccccc2)c1	-16.1% (inactive)	
CCN(C(=O)Cn1cc(S(=O)(=O)N2CCN(c3ccccc3F)CC2)c2ccccc2c1=O)c1ccc(C)c(C)c1	7.16% (inactive)	
Cc1ccc(-c2nnc(-c3ccc(NC(=O)c4cccs4)cc3)o2)cc1	-10.5% (inactive)	
COc1ccc(NC(=O)c2ccc(OC)cc2)cc1		11.2 µM (active)
COc1cccc(C(=O)NNC(=O)c2ccccc2Br)c1	-6.77% (inactive)	

Compound	activity change, positive = activation	Potency
COc1ccc(/C=C/c2noc(-c3ccccc3O)n2)cc1OC	0.349% (inactive)	
CO[C@@]12[C@@H](COC(N)=O)C3=C(C(=O)C(C)=C(N)C3=O)N1C[C@@H]1N[C@@H]12	-77.1% (inactive)	
COc1ccccc1C(=O)Nc1c(C(=O)N(C)Cc2ccccc2)sc2nc(C)c(Cl)c(C)c12	-27.4% (inactive)	
NC(=NC(=O)c1ccccc1)N1CCOCC1	8.74% (inactive)	
CCSc1ncc(Cl)c(C(=O)Nc2c(C(=O)c3ccccc3)oc3ccccc23)n1	4.69% (inactive)	
O=C(CSCc1cccs1)N1CCCC1		12.6 µM (active)
Cc1ccc(-c2csc(NC(=O)Cc3cccs3)n2)cc1C	-12.8% (inactive)	
COc1ccc(C(=O)CSc2nccc(=O)[nH]2)cc1	-3.01% (inactive)	
Cc1nn(-c2ccc([N+](=O)[O-])cc2)c(N)c1-c1ccccc1		10 µM (active)
CSCCC(NS(=O)(=O)c1ccc2c(c1)oc(=O)n2C)C(=O)NCc1ccccc1 (stereo unspecified)	-3.7% (inactive)	
CC(C)NC(=O)c1nn(-c2ccccc2F)nc1CO	-25.4% (inactive)	
CC(=O)OC(C(=O)NC1CCCCC1)c1ccccc1 (stereo unspecified)	8.55% (inactive)	
COc1ccc(Cn2c(=O)n(-c3ccccc3C)c(=O)c3c4c(sc32)CN(C(C)=O)CC4)cc1	8.31% (inactive)	
O=C(NCCc1c[nH]c2ccccc12)c1cc2ccccc2oc1=O		17.8 µM (active)
CC1CCCN(c2ccc(C(=O)NCCc3ccccc3)cn2)C1 (stereo unspecified)		11.2 µM (active)
CC(NC(=O)c1cc(-c2ccccc2)on1)c1ccccc1 (stereo unspecified)	-1.13% (inactive)	
O=C(Cn1nc(C(F)(F)F)c2c1CCCC2)Nc1ccc(Cl)cc1	-4.3% (inactive)	
Cc1occc1C(=O)N1CCCc2ccccc21	23.4% (inactive)	
CCN(C(=O)c1sc2cc(OC)ccc2c1Cl)c1ccccc1	-48.3% (inactive)	
Cc1ccccc1Nc1nc(N)nc(CSc2ccccc2)n1		14.1 µM (active)
CC(C)C(=O)Nc1ccc(C(=O)NNC(=O)c2cccs2)cc1	15.1% (inactive)	
Cc1n[nH]c(C)c1S(=O)(=O)N1CCCC(C(=O)Nc2ccc(Br)cc2)C1 (stereo unspecified)	-57.6% (inactive)	
Cc1ccccc1NC(=O)NNC(=O)OC(C)(C)C	20.2% (inactive)	
COC(=O)C1=C(c2ccccc2)c2ccccc2S(=O)(=O)N1CC(=O)Nc1ccccc1C(F)(F)F	8.62% (inactive)	
O=C(CCn1c(=O)c2ccccc2n(Cc2ccc(Cl)cc2)c1=O)NCc1ccc2c(c1)OCO2	10.9% (inactive)	
COc1ccc(C2=NOC3(CC(=O)N(c4ccc(C)cc4)C3=O)C2)cc1 (stereo unspecified)	-1.53% (inactive)	

Compound	activity change, positive = activation	Potency
CC(=O)NCCc1nc2cc(NC(=O)c3ccccc3)ccc2n1C		22.4 µM (active)
NNC(=O)c1ccc(Cl)cc1Cl	-3.46% (inactive)	
O=C(Cn1cc(C(=O)c2cccs2)c2ccccc21)NCc1cccs1	25.6% (inactive)	
COc1c(C)c2c(c(O)c1C/C=C(\C)CCC(=O)O)C(=O)OC2		501 nM (active) and 631 nM (active) and 398 nM (active)
CCc1ccc2oc(-c3ccc(N)cc3)nc2c1		1 µM (active)
Cc1cccc(NC(=O)c2nnn(CC(=O)Nc3ccc(C(C)C)cc3)c2N)c1C	-1.97% (inactive)	
COc1cccc(C(=O)Nc2ccc(N3CCCC3)cc2)c1		8.91 µM (active)
COc1ccc(NC(=O)NC(C)c2c(-n3cccc3)sc(C)c2C)cc1OC (stereo unspecified)	-12.4% (inactive)	
CCOCCCNC(=O)c1c(NC(=O)Cc2coc3c(C)c(C)ccc23)sc2c1CCC2	1.11% (inactive)	
CCC1=Nc2cc(C(=O)NCC(C)c3ccccc3)ccc2Sc2ccc(C)cc21 (stereo unspecified)	-29.9% (inactive)	
COc1ccc(NC(=O)CCN2CCN(CCO)CC2)cc1	1.23% (inactive)	
O=C(Nc1ccccc1)c1ccc2nsnc2c1	14% (inactive)	
O=C(CSc1oc(-c2ccccc2)nc1S(=O)(=O)c1ccc(Br)cc1)NC1CCCCC1	-5.27% (inactive)	
O=C(CCS(=O)(=O)c1ccccc1)Nc1nc2c(s1)CCCC2	-6.46% (inactive)	
COc1ccc2nc(/N=C(\N)NC(=O)Nc3ccccc3)nc(C)c2c1	-13.2% (inactive)	
Cc1ccc(NC(=O)Nc2ccccc2)c(Br)c1		12.6 µM (active)
COc1ccc(-c2c3c(=O)n(C)c(=O)n(C)c3c3c(C)nc4ccccc4n23)cc1	7.52% (inactive)	
COc1ccc(/C=C2\NC(=O)[C@@H]3Cc4ccccc4CN3C2=O)cc1	4.1% (inactive)	
CCCCCn1c(CCCNC(=O)c2ccccc2OC)nc2ccccc21	-46.9% (inactive)	
CCc1cccc(C)c1Nc1c(-c2ccc(N(C)C)cc2)nc2ncccn12	26% (inactive)	
O=C(c1ccco1)n1nc(-c2ccc(Cl)cc2)nc1NCc1ccccc1	9.32% (inactive)	
Cc1cccc(NC(=O)CSc2nnc(CNC(=O)c3cccc(C)c3)n2-c2ccccc2)c1	-32.5% (inactive)	
CCOC(=O)c1c(C)[nH]c(C2=NNC(=NC(C)COC)SC2)c1C (stereo unspecified)		3.16 µM (active)
